AGP1-GFP MLPCN – modulators of TOR pathway AGP1-GFP in S. cerevisiae; AID 2066; 320,000 compounds, 0.02% hits; S. cerevisiae AGP1-GFP multiplex flow cytometry, 3 h; GFP as percent of DMSO wells; GFP response vs DMSO, % at 10 µM;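 active = GFP response relative to DMSO above a set limit, near screen average plus 3 SD, cut at about 150% in these data; inconclusive = fewer than 70 cells counted for the yeast strain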;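 note: median GFP channel fluorescence of the gated AGP1 strain per well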
CIT2-GFP yeast – modulators of TOR pathway CIT2-GFP in S. cerevisiae | GFP response vs DMSO, % at 10 µM | S. cerevisiae CIT2-GFP strain, flow cytometry, 3 h; 100 means same as DMSO wells | 320,000 compounds, 0.065% hits;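 active = GFP response relative to DMSO above a set limit, near the screen mean plus 3 SD, cut at about 150% in these data; inconclusive = Fewer than 70 cells measured for a yeast strain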;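 note: ratio of well median GFP fluorescence to mean of DMSO wells on the plate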
LAP4 TOR yeast – modulators of TOR pathway LAP4-GFP in S. cerevisiae; S. cerevisiae LAP4-GFP multiplex, flow cytometry GFP, 3 h; median GFP as percent of DMSO wells; GFP response vs DMSO, % at 10 µM; 320,000 compounds, 0.34% hits;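 active = GFP response vs DMSO above a set limit, about the screen mean plus 3 SD, cut at about 150% in these data; inconclusive = under 70 cell events counted for the yeast strain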
RPL19A-GFP yeast – modulators of TOR pathway RPL19A-GFP in S. cerevisiae. percent response vs DMSO, % at 10 µM. 330,000 compounds, 0.3% hits. S. cerevisiae RPL19A-GFP strain, flow cytometry, 3 h; stronger effect = lower value;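 active = percent response vs DMSO below 50%; inconclusive = fewer than 70 events counted for the yeast strain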;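 note: median channel GFP fluorescence of the barcoded RPL19A-GFP strain; ratio of sample median GFP to plate DMSO average so 100% = DMSO; lower means less RPL19A-GFP as with rapamycin TOR inhibition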
MEP2 TOR yeast – alters MEP2-GFP fluorescence in TOR pathway yeast screen | S. cerevisiae MEP2-GFP strain, flow cytometry GFP, 3 h; 100% = DMSO control level | GFP response vs DMSO, % at 10 µM | 330,000 compounds, 0.51% hits | AID 2016;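 active = GFP response versus DMSO above a set limit, roughly screen mean plus 3 SD, cut at about 180% in these data; inconclusive = fewer than 70 cells counted for a yeast strain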;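 note: median GFP fluorescence of the barcode-gated MEP2-GFP cells per well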
The depositor's hits bear a star; ? = inconclusive; . = no result shown; [ ] = remark or other dose. Most compounds without a hit are left out; they make up all but 0.93% or so of the library.

SMILES	AGP1-GFP MLPCN	CIT2-GFP yeast	LAP4 TOR yeast	RPL19A-GFP yeast	MEP2 TOR yeast
Cc1noc2ncnc(Sc3ccc(Cl)cc3)c12	98.7	98.0	165.9*	87.2	94.6
Cc1cc(C)cc(NC(=O)Nc2ccccc2N2CCCCC2)c1	124.7	116.1	113.7	101.6	97.6
CC1(C)Cn2c(nnc2-c2cccc(O)c2)S1	92.4	94.3	98.7	98.3	104.4
Cc1cc(C)n2nc(CNS(=O)(=O)c3ccc([N+](=O)[O-])cc3)nc2n1	?	?	80.3	28.7*[may fluoresce violet]	130.3
Cc1cccc(N(CC(=O)NC2CCCC2)C(=O)CCC(=O)Nc2ccccn2)c1	?	?	76.7	55.5	279.6*[may fluoresce violet]
O=C1C(CSCc2ccccc2)NC(=S)N1c1ccccc1 (stereo not given)	97.2	91.2	152.2*	95.2	87.2
Cc1ccc(C)c(-n2c(Cc3cc(=O)[nH]c(=O)[nH]3)nnc2SCC(=O)NCc2ccco2)c1	90.2	104.1	97.4	95.7	97.1
Cc1ccc(C)c(NC(=O)COC(=O)CCCN=C2NS(=O)(=O)c3ccccc32)c1	96.8	92.5	93.7	96.9	89.6
Cc1ccc(S(=O)(=O)N(C)c2ccc(OC(C)C(=O)N3CCCC3)cc2)cc1C (stereo not given)	101.8	91.2	106.6	94.6	93.0
Cc1ccccc1-n1nc2c(c1NC(=O)c1cc3ccccc3o1)CS(=O)(=O)C2	103.1	103.9	101.5	100.0	99.1
Cn1c(/C=C/c2ccc([N+](=O)[O-])o2)nc2ccccc2c1=O	90.5	179.8*[may fluoresce green]	.	125.5	247.9*[may fluoresce green]
CC1(C)Cc2c(cnn2-c2cccc(F)c2)C(NC(=O)CSc2ccccn2)C1 (stereo not given)	105.4	101.3	96.3	100.6	111.4
Cc1nn(C)c(C(=O)Sc2cccc(Cl)c2)c1[N+](=O)[O-]	109.9	102.7	154.2*	107.1	97.4
Cc1oc2c(c(=O)c1C)C(=O)CC(c1ccccc1)C2 (stereo not given)	102.9	101.0	90.2	95.9	93.5
CC1=CC(c2ccccc2)n2nc(N3C(=O)C4CC=CCC4C3=O)nc2N1 (stereo not given)	.	?	100.8	44.3*[may fluoresce violet]	448.2*[may fluoresce violet]
Cc1cccc(/C=C/c2onc(C)c2[N+](=O)[O-])n1	92.0	78.0	203.8*	87.8	91.5
Cc1c(C)c2ccc(OCC(=O)Nc3cccnc3)cc2oc1=O	?	?	69.9	15.0*[may fluoresce violet]	181.8*[may fluoresce violet]
CC(C)(C)c1ccc(C(=O)NCCC(=O)N2CCC3(CC2)NCCc2[nH]cnc23)cc1	?	?	80.6	16.6*[may fluoresce violet]	188.8*[may fluoresce violet]
Cc1ccc2c(c1)/C(=N/OS(=O)(=O)c1ccccc1)CCS2	102.0	98.9	103.0	94.0	104.8
O=C(O)CC(NC(=O)Cc1ccccc1)c1cc([N+](=O)[O-])ccc1Cl (stereo not given)	98.4	101.5	96.4	94.8	98.1
Cc1ccc(CNC(=O)c2cn(C)c(=O)c3c2c2ccccc2n3C)o1	?	?	111.0	45.8*[may fluoresce violet]	282.6*[may fluoresce violet]
CCn1ncc(Br)c1C(=O)Nc1cc([N+](=O)[O-])ccc1C	90.7	85.8	94.7	93.6	100.3
CCOc1cc(/C=C\c2nc(O)c([N+](=O)[O-])c(=O)[nH]2)ccc1OC(C)C	?	?	66.4	53.1	606.6*[may fluoresce violet]
Cc1cccc(OCCCSc2nc3ccc(C)cc3[nH]2)c1	90.6	83.4	162.3*	95.3	98.4
COc1cccc2oc3cc(C#CC4(O)CCCCC4)ccc3c(=O)c12	81.1	63.7	126.6	93.9	93.7
SMILES	AGP1-GFP MLPCN	CIT2-GFP yeast	LAP4 TOR yeast	RPL19A-GFP yeast	MEP2 TOR yeast
O=C(CCCCCNC(=O)c1ccccc1Br)N=Nc1c(O)[nH]c2ccccc12	103.8	98.1	112.4	94.3	96.9
Cc1ccc(S(=O)(=O)c2cc3c(=O)n4ccccc4nc3n(CCc3ccccc3)c2=N)cc1	?	?	84.7	43.2*[may fluoresce violet]	217.0*[may fluoresce violet]
COc1cccc(/C=C2\C(=O)C(=O)c3ccccc32)c1	102.7	98.8	125.3	97.3	101.5
COC(=O)C(C(=O)Nc1ncccn1)C1CCCCCC1 (stereo not given)	?	?	106.9	?	316.6*[may fluoresce violet]
CCc1ccccc1NC(=O)C1CCCN(c2nccc(C)n2)C1 (stereo not given)	?	?	62.0	25.1*[may fluoresce violet]	?
CC(NC(=O)CN(C)S(=O)(=O)c1ccc(Br)s1)c1ccccc1 (stereo not given)	14.1	?	80.3	57.1	257.4*[may fluoresce violet]
O=C(/C=C/c1cccs1)NC(=S)NNC(=O)c1ccccc1O	90.1	79.8	95.3	99.8	92.6

Bioassay records: PubChem BioAssay, NMMLSC
